# Key:
# Experiment in all cases: DAPPL (digital affinity profiling via proximity ligation, sequencing); 10 mM Tris-HCl pH 7.5, 50 mM NaCl, 1 mM DTT, 4% glycerol, room temperature, 30 min; GST-TFs on glutathione beads, 16-mer random dsDNA library, 0.1% formaldehyde crosslink after washing; high values mean tight binding
# FLI1 = target: T1, FLI1 (Homo sapiens, UniProt Q01543 1-452); details: protein: recombinant; tags: N-terminal GST; dsDNA, one strand shown
# T1 sequence: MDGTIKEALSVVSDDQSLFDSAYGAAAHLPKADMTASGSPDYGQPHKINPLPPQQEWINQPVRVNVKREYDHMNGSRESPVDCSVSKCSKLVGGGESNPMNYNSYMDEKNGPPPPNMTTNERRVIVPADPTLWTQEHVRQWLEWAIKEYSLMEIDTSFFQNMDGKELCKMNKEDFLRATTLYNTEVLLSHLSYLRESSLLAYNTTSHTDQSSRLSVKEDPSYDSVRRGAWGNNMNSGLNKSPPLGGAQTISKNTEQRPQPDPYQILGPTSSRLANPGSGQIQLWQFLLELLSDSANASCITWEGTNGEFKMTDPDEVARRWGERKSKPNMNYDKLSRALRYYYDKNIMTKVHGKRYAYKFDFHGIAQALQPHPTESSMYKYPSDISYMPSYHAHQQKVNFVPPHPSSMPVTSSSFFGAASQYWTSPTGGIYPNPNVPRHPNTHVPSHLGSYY
# Outline: (§1)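 Human transcription factors fused to GST were expressed in yeast, captured on glutathione beads, given DNA barcodes and pooled with a GST-only negative control. Pools were incubated with 200 nmole of a 16-mer random double-stranded DNA library in Tris/NaCl/DTT/glycerol buffer at room temperature for 30 min. They were then washed, crosslinked with 0.1% formaldehyde, proximity-ligated (BsaI/T4 ligase, 1 h, 37 °C), PCR-amplified and sequenced on an Illumina NextSeq500. Binding signal is each 6-mer's read frequency for a factor divided by its frequency for the GST control.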
# ELK1 = target: T2, ELK1 (Homo sapiens, UniProt P19419 1-428); details: protein: recombinant; tags: N-terminal GST; dsDNA, one strand shown
# T2 sequence: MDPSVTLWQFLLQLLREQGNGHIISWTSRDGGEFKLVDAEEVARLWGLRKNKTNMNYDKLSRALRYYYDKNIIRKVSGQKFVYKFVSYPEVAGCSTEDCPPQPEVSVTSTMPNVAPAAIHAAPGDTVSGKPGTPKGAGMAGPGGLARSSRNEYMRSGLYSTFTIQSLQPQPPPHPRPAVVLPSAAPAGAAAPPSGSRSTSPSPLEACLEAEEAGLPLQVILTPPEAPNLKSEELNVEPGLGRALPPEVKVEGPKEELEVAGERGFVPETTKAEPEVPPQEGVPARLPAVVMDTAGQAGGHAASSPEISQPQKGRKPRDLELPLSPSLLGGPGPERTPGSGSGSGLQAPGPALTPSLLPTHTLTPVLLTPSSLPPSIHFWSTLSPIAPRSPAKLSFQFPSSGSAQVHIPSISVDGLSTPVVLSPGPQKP
# Outline: as §1
# GABPA = target: T3, GABPA (Homo sapiens, UniProt Q06546 1-454); details: protein: recombinant; tags: N-terminal GST; dsDNA, one strand shown
# T3 sequence: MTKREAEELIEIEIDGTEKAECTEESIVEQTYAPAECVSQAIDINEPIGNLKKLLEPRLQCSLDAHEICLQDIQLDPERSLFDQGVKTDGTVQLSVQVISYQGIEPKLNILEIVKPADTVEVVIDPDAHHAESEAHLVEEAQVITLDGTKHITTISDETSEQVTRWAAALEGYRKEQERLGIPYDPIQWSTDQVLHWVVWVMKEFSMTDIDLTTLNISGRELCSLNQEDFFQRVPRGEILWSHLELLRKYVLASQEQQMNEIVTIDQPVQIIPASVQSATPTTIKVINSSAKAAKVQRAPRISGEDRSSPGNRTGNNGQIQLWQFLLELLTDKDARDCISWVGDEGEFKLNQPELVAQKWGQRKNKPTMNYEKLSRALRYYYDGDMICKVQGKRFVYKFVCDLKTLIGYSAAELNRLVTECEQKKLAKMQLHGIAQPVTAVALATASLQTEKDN
# Outline: as §1
# ERG = target: T4, ERG (Homo sapiens, UniProt P11308 1-479); details: protein: recombinant; tags: N-terminal GST; dsDNA, one strand shown
# T4 sequence: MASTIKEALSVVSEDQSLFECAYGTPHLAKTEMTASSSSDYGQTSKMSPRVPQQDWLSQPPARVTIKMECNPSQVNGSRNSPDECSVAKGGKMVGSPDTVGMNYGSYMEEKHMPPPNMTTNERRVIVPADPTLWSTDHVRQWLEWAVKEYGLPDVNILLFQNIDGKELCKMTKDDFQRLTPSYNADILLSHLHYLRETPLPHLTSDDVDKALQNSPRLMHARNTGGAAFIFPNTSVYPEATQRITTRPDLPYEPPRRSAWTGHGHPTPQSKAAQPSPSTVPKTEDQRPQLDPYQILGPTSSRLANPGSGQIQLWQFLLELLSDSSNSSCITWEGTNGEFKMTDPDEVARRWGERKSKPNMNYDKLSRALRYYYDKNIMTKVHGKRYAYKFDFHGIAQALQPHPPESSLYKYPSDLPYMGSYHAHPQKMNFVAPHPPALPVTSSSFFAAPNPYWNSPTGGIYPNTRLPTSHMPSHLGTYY
# Outline: as §1
# ELF1 = ELF1 (Homo sapiens, UniProt P32519 1-619); details: protein: recombinant; tags: N-terminal GST; dsDNA, one strand shown
# Outline: as §1
# EHF = target: T5, EHF (Homo sapiens, UniProt Q9NZC4 1-300); details: protein: recombinant; tags: N-terminal GST; dsDNA, one strand shown
# T5 sequence: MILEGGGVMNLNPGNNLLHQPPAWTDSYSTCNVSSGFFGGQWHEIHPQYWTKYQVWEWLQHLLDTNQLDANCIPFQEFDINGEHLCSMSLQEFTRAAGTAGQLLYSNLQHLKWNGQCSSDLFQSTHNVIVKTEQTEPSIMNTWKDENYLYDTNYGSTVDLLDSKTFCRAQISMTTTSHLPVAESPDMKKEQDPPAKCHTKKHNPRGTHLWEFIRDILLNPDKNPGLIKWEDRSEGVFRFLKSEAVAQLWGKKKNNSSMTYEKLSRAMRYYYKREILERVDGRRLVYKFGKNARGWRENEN
# Outline: as §1
# SPI1 = SPI1 (Homo sapiens, UniProt P17947 1-270); details: protein: recombinant; tags: N-terminal GST; dsDNA, one strand shown
# Outline: as §1
# SPIB = SPIB (Homo sapiens, UniProt Q01892 1-262); details: protein: recombinant; tags: N-terminal GST; dsDNA, one strand shown
# Outline: as §1
# ELK3 = target: T6, ELK3 (Homo sapiens, UniProt P41970 1-407); details: protein: recombinant; tags: N-terminal GST; dsDNA, one strand shown
# T6 sequence: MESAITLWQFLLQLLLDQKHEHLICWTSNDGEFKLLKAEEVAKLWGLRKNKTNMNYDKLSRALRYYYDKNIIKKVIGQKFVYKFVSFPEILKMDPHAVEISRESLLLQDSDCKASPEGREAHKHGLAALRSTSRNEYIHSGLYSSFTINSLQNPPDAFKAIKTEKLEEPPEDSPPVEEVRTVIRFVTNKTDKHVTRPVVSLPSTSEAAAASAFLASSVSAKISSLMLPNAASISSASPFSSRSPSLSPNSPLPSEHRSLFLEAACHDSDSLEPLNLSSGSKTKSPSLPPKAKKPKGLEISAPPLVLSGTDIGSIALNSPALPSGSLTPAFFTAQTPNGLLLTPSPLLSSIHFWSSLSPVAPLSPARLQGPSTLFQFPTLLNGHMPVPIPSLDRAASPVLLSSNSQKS
# Outline: as §1
# FEV = target: T7, FEV (Homo sapiens, UniProt Q99581 1-238); details: protein: recombinant; tags: N-terminal GST; dsDNA, one strand shown
# T7 sequence: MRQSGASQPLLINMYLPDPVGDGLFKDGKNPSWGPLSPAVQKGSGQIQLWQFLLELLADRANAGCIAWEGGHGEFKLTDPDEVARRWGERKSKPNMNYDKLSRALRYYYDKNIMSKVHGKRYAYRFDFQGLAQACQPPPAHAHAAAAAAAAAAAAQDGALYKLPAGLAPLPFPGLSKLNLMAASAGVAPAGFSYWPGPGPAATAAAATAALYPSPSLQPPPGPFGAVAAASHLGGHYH
# Outline: as §1
# ETV5 = ETV5 (Homo sapiens, UniProt P41161 1-510); details: protein: recombinant; tags: N-terminal GST; dsDNA, one strand shown
# Outline: as §1
# HSF1 = HSF1 (Homo sapiens, UniProt Q00613 1-529); details: protein: recombinant; tags: N-terminal GST; chain copies: 3; dsDNA, one strand shown
# Outline: as §1
# SPIC = target: T8, SPIC (Homo sapiens, UniProt Q8N5J4 1-248); details: protein: recombinant; tags: N-terminal GST; dsDNA, one strand shown
# T8 sequence: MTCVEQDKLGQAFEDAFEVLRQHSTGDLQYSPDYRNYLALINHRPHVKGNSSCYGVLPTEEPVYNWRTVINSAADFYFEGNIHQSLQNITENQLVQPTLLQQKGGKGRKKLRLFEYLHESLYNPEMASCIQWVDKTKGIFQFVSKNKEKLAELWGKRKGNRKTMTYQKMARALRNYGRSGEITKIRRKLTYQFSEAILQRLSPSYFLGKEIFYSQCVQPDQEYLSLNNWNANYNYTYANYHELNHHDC
# Outline: as §1
# ELF4 = ELF4 (Homo sapiens, UniProt Q99607 1-663); details: protein: recombinant; tags: N-terminal GST; dsDNA, one strand shown
# Outline: as §1
# ELK4 = target: T9, ELK4 (Homo sapiens, UniProt P28324-2 1-405); details: protein: recombinant; tags: N-terminal GST; dsDNA, one strand shown
# T9 sequence: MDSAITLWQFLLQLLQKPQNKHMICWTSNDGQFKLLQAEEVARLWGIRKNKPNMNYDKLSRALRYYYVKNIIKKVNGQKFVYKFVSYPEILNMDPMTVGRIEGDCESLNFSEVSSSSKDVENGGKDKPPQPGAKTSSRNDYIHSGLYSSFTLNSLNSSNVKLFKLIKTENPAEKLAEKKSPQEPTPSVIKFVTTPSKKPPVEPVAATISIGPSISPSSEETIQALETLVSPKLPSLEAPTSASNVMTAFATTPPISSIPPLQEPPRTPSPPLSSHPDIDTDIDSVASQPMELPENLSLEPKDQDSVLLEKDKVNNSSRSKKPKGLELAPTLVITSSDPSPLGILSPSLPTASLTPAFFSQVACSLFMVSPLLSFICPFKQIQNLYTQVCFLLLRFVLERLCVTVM
# Outline: as §1
# ETV2 = target: T10, ETV2 (Homo sapiens, UniProt O00321 1-342); details: protein: recombinant; tags: N-terminal GST; dsDNA, one strand shown
# T10 sequence: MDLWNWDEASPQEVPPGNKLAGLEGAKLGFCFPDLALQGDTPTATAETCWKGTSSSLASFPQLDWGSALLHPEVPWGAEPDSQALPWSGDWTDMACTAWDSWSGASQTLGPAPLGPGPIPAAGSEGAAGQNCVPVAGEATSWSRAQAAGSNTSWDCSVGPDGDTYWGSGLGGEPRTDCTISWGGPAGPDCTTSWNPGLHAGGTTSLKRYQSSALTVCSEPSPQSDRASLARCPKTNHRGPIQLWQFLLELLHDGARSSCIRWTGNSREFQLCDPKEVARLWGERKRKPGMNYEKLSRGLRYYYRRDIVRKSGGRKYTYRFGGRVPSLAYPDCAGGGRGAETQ
# Outline: as §1
# ELF3 = target: T11, ELF3 (Homo sapiens, UniProt P78545 1-371); details: protein: recombinant; tags: N-terminal GST; dsDNA, one strand shown
# T11 sequence: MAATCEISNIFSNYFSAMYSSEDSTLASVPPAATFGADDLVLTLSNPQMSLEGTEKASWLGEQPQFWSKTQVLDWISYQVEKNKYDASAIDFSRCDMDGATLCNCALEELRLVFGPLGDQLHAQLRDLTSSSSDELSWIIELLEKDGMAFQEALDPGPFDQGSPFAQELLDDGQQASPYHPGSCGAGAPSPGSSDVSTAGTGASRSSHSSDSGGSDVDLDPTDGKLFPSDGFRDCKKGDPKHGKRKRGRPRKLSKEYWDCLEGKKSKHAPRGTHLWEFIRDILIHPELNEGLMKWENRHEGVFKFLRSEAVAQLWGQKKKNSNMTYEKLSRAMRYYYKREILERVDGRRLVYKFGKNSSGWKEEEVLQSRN
# Outline: as §1
# CRX = CRX (Homo sapiens, UniProt O43186 1-299); details: protein: recombinant; tags: N-terminal GST; dsDNA, one strand shown
# Outline: as §1
# ETV1 = ETV1 (Homo sapiens, UniProt P50549 1-477); details: protein: recombinant; tags: N-terminal GST; dsDNA, one strand shown
# Outline: as §1
# ELF1, sequence (P32519 whole entry): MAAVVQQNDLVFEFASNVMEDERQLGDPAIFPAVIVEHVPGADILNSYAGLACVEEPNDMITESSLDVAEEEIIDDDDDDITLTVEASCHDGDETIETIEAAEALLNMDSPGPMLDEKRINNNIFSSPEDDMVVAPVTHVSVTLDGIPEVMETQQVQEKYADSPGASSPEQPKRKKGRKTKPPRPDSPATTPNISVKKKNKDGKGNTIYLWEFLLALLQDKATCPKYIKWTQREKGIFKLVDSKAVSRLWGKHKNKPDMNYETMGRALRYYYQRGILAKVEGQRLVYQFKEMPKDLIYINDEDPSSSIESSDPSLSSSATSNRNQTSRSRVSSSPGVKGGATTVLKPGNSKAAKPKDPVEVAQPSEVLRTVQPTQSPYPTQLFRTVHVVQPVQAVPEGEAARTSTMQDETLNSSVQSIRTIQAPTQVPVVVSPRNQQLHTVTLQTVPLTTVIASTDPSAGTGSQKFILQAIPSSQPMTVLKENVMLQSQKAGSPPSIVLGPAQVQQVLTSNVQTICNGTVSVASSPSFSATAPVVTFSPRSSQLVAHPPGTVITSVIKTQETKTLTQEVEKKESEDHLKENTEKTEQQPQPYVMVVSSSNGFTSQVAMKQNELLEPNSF
# ELF4, sequence (Q99607 whole entry): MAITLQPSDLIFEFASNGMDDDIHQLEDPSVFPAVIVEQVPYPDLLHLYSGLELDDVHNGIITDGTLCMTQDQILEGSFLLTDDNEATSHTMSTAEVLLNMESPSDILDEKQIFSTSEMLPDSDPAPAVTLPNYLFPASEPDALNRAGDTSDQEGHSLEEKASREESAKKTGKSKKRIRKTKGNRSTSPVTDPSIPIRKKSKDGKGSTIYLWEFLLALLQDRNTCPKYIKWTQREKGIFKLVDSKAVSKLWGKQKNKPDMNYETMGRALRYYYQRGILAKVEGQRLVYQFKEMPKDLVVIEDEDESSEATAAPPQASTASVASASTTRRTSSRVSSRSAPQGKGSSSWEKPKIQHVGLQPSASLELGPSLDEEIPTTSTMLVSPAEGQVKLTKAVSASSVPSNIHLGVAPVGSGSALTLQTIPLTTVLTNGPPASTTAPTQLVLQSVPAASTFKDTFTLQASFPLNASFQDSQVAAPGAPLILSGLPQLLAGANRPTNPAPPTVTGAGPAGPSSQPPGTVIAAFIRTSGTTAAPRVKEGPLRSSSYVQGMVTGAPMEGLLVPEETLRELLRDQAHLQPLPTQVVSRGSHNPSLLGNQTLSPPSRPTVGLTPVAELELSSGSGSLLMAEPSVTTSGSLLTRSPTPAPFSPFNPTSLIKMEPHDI
# ETV1, sequence (P50549 whole entry): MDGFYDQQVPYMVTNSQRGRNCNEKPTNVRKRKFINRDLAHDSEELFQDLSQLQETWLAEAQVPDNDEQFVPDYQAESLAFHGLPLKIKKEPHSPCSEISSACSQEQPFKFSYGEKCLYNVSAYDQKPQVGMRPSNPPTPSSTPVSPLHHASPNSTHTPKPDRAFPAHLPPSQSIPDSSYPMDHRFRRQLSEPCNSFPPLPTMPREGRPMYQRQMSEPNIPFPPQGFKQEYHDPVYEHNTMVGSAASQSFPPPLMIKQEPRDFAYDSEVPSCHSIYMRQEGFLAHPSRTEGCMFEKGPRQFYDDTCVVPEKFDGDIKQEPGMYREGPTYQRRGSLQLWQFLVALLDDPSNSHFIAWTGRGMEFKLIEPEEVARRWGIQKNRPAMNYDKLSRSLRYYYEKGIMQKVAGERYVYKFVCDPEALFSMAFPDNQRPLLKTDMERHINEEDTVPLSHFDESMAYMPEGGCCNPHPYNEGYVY
# CRX, sequence (O43186 whole entry): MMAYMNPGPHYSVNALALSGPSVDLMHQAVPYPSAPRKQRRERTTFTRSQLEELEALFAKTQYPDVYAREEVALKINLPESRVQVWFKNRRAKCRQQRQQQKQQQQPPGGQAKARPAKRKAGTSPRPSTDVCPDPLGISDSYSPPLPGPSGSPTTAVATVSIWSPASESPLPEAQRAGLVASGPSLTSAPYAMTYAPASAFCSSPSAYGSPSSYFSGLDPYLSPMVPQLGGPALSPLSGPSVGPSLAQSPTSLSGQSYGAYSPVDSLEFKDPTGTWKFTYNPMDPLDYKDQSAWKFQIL
# HSF1, sequence (Q00613 whole entry): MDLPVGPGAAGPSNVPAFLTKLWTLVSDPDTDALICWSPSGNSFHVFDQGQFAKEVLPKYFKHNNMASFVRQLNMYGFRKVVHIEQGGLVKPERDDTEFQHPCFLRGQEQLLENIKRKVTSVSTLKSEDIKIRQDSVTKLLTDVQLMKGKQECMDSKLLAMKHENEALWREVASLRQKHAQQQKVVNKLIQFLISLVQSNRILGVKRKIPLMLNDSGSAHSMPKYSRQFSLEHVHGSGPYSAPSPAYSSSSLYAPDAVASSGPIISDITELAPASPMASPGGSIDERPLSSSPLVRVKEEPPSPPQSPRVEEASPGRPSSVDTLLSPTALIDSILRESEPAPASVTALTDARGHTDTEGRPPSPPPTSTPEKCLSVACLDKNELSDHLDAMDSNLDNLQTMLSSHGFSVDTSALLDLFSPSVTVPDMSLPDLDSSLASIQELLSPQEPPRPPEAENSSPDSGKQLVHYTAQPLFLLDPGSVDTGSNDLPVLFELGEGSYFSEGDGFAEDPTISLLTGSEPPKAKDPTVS
# SPIB, sequence (Q01892 whole entry): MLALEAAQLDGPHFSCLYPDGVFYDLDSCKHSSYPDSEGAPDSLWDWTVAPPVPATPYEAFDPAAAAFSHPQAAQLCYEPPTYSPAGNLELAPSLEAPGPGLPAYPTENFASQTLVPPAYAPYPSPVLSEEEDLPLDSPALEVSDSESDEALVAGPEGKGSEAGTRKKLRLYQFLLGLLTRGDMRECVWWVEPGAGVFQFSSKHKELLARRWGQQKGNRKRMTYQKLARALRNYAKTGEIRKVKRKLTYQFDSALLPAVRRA
# ETV5, sequence (P41161 whole entry): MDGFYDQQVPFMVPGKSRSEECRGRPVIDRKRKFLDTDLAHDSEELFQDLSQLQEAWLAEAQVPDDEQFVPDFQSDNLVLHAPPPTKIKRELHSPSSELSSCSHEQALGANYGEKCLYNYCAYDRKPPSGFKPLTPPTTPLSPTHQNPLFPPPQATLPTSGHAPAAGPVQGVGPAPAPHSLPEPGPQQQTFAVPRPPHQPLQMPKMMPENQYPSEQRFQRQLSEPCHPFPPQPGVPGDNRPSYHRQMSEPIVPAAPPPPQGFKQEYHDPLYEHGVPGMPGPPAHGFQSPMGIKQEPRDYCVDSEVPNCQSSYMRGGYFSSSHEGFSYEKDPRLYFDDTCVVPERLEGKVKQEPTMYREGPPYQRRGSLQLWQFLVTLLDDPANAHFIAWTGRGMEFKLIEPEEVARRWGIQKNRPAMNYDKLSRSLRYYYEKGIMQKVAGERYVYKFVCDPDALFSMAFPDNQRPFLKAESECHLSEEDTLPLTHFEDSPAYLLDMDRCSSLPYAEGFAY
sequence,measurement,setting,value
CTTATG,binding signal,FLI1,"1.52 fold enrichment (6-mer frequency, TF over GST control)"
same,binding signal,ELK1,"1.56 fold enrichment (6-mer frequency, TF over GST control)"
same,binding signal,GABPA,"1.4 fold enrichment (6-mer frequency, TF over GST control)"
same,binding signal,ERG,"1.45 fold enrichment (6-mer frequency, TF over GST control)"
same,binding signal,ELF1,"1.38 fold enrichment (6-mer frequency, TF over GST control)"
same,binding signal,EHF,"1.39 fold enrichment (6-mer frequency, TF over GST control)"
same,binding signal,SPI1,"1.45 fold enrichment (6-mer frequency, TF over GST control)"
same,binding signal,SPIB,"1.59 fold enrichment (6-mer frequency, TF over GST control)"
same,binding signal,ELK3,"1.46 fold enrichment (6-mer frequency, TF over GST control)"
same,binding signal,FEV,"1.35 fold enrichment (6-mer frequency, TF over GST control)"
same,binding signal,ETV5,"1.5 fold enrichment (6-mer frequency, TF over GST control)"
same,binding signal,HSF1,"1.64 fold enrichment (6-mer frequency, TF over GST control)"
same,binding signal,SPIC,"1.33 fold enrichment (6-mer frequency, TF over GST control)"
same,binding signal,ELF4,"1.49 fold enrichment (6-mer frequency, TF over GST control)"
same,binding signal,ELK4,"1.55 fold enrichment (6-mer frequency, TF over GST control)"
same,binding signal,ETV2,"1.37 fold enrichment (6-mer frequency, TF over GST control)"
same,binding signal,ELF3,"1.45 fold enrichment (6-mer frequency, TF over GST control)"
same,binding signal,CRX,"2.2 fold enrichment (6-mer frequency, TF over GST control)"
same,binding signal,ETV1,"1.58 fold enrichment (6-mer frequency, TF over GST control)"

# Source: paper PMC7862700, “An all-to-all approach to the identification of sequence-specific readers for epigenetic DNA modifications on cytosine”
